The results in this text go back to PubChem BioAssay (NCATS).

Each structure is given as a SMILES string. Unmarked numbers belong to inactive results. Inconclusive results are not listed. Activity calls are given as the source filed them. Unless noted, calls come from the whole dose curve; as a rule, active = well fitted curve in either direction with a large enough effect (not every such curve was filed as active); inconclusive = small, poorly fitted or top-dose-only effect, or another doubt; inactive = flat fitted curve, though single readings scatter. A value given as a limit tells only on which side of the number the result lay.

A short description of experiment [1]: AP1 Signaling Pathway (AID 357). Note: % is set by controls: 0 for no effect and ±100 for the full control effect. Particulars: ME-180 AP-1-bla reporter, EGF-induced, beta-lactamase ratio, 5 h; at 17.2 µM (top of the series) unless noted. In a few lines: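 AP-1-bla ME-180 cells with beta-lactamase reporter under AP-1 response element, stimulated with EC50 EGF; compounds titrated, 5 hours at 37 degrees Celsius. CCF4 read at 460/530 nm ratio; positive and negative modulators judged by AC50.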

Experiment [2] is described as follows: Stat Signaling Pathway (AID 446).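 Note: ME-180 cervical cancer cells given 40 pM IL-6 alongside compound; SIE-controlled beta-lactamase reporter measured as 460/530 nm FRET emission ratio; % is set by controls: 0 for no effect and ±100 for the full control effect.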 Conditions: ME-180 (cervical carcinoma) SIE beta-lactamase reporter, IL-6 stimulated, 5 h; at 17.2 µM (top of the series) unless noted. The procedure, abridged: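 FRET read-out (405 nm excitation, 460/530 nm emission) of a beta-lactamase reporter under a STAT-inducible element in ME-180 cervical carcinoma cells. Cells with compound receive 40 pM IL-6 for 5 h. Values are normalised to AC90 stimulation and AC90 JAK-inhibitor controls.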

For experiment [3], the target named is Glucocorticoid receptor (Homo sapiens) (UniProt P04150). The experiment can be described thus: GR-GFP Redistribution (AID 450;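 active = compounds whose dose series gives a full or clear partial fitted curve of increased nuclear translocation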; note: potency is the fitted concentration of half-maximal effect).
Glucocorticoid receptor (Homo sapiens), sequence (P04150 whole entry, looked up, the tested form may be a part): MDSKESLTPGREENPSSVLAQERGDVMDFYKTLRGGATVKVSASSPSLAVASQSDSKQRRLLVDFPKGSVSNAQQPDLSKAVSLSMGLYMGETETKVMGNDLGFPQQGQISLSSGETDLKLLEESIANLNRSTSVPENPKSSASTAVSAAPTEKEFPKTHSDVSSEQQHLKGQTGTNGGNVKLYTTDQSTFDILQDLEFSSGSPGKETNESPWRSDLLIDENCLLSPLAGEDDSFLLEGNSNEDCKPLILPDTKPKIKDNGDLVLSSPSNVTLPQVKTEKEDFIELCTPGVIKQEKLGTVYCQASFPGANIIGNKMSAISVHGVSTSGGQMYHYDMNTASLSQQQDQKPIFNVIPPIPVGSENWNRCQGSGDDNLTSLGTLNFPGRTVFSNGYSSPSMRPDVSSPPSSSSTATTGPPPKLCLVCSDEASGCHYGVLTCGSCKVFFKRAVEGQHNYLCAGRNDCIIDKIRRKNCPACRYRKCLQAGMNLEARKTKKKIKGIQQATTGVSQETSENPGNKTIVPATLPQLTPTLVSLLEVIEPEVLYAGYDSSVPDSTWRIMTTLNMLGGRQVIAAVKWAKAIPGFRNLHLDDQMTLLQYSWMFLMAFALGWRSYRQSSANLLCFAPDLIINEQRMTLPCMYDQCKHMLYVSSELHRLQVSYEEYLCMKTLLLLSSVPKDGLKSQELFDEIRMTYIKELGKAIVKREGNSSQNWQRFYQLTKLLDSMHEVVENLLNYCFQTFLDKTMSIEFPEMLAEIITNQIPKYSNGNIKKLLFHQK
For experiment [4] the target is unchanged. The experiment can be described thus: GR-EFC Redistribution (AID 451; calls by dose curve; note: potency is the fitted concentration of half-maximal effect). Particulars: CHO-K1 GR-EFC translocation, beta-gal luminescence, 2 h. In a few lines: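 Translocation of GR-ED fusion to nuclear EA restores b-gal, read by luminescence after 1 h room-temperature detection. Engineered CHO-K1 biosensor cells, 1,000/well, exposed 2 h at 37 C to titrations up to 46 uM final.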

Experiment [5] concerns the target Mitogen-activated protein kinase 10 (Mus musculus) (UniProt Q61831). The experiment can be described thus: JNK3 AlphaScreen Assay (AID 530).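 Note: kinase came from lysate of stimulated human HepG2 cells; signal reports phosphorylation of biotinylated GST-cJun 1-79 at Ser73 with 10 µM ATP; % is set by controls: 0 for no effect and ±100 for the full control effect.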 In a few lines:
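Kinase buffer: 20 mM Tris-HCl pH 7.6, 10 mM MgCl2, 1 mM DTT, 0.1 mM Na3VO4, 0.01% Tween-20; ATP 10 uM. Substrate biotin-GST-cJun(1-79), enzyme from activated HepG2 lysates. Detection by Ser73 phospho-antibody AlphaScreen.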

In experiment [6] the target is 3',5'-cyclic-AMP phosphodiesterase 4B (Homo sapiens) (UniProt Q07343). The experiment can be described thus: qHTS Assay for Inhibitors of PDE-IV (AID 607; active = well fitted activation curve with a large enough effect in the main read-out, with a control signal flat, not every such curve was filed as active; note: % of control where 0% means no effect). The procedure, abridged: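 Cell-based read-out of cAMP via a modified cyclic nucleotide-gated channel and membrane potential dye (535/590 nm) in HEK293 cells expressing PDE4 endogenously. Compounds tested up to 22.9 uM final; 100 uM RO 20-1724 reference.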
3',5'-cyclic-AMP phosphodiesterase 4B (Homo sapiens), sequence (Q07343 whole entry, looked up): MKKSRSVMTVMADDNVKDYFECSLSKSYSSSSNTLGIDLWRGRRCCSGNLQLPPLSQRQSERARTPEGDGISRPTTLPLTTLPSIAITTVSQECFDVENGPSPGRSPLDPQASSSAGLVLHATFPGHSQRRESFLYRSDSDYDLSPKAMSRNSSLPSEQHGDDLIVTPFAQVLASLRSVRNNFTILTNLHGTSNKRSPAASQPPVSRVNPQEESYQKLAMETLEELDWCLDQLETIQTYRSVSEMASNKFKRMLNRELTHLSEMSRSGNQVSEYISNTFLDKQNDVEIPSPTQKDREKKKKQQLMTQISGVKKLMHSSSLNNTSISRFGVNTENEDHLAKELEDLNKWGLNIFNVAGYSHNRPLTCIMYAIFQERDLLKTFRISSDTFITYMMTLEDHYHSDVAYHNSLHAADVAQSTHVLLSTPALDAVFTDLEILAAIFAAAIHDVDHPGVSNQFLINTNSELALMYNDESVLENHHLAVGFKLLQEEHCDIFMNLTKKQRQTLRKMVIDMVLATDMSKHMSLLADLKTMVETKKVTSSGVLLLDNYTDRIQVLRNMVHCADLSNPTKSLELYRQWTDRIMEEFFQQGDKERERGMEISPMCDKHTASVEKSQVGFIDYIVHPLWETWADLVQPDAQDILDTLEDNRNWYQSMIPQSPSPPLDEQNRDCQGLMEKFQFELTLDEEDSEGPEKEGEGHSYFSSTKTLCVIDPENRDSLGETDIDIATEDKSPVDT
Background: In qHTS, concentration-response curves come from the screen itself.

Experiment [7] has as its target Cytochrome P450 3A4 (Homo sapiens) (UniProt P08684). The experiment can be described thus: qHTS Assay for Inhibitors and Substrates of Cytochrome P450 3A4 (AID 884; active = well fitted curve in the direction sought with a large enough effect; an effect the other way counts as inactive or inconclusive; note: potency is the fitted concentration of half-maximal effect; nearly all actives have a fitted effect of over 50% in size). In a few lines: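 Luminescent readout of luciferin produced by CYP3A4 (20 nM) dealkylation of Luciferin-PPXE, 25 uM (its KM). NADPH-driven reaction ran 60 min at RT after 10 min compound preincubation; data scaled to 57 uM ketoconazole as 100% inhibition.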

Experiment [8] has the same target. The experiment can be described thus: qHTS Assay for Activators of Cytochrome P450 3A4 (AID 885; active = well fitted curve in the direction sought with a large enough effect; an effect the other way counts as inactive or inconclusive; note: nearly all actives have a fitted effect of over 65% in size). In a few lines: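 Luminescent readout of luciferin formed from 25 uM Luciferin-PPXE (KM level) by 20 nM CYP3A4 in 200 mM KPO4, with 60 min NADPH-driven reaction at room temperature after 10 min compound exposure. Ketoconazole (57 uM) defined 100% inhibition.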
The target of experiment [9] is Cytochrome P450 2C19 (Homo sapiens) (UniProt P33261). The experiment can be described thus: qHTS Assay for Inhibitors and Substrates of Cytochrome P450 2C19 (AID 899; active = well fitted curve in the direction sought with a large enough effect; an effect the other way counts as inactive or inconclusive; note: potency is the fitted concentration of half-maximal effect; nearly all actives have a fitted effect of over 60% in size). The procedure, abridged:
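Luminescence readout of luciferin formed from 10uM Luciferin-H EGE (KM level) by 5 nM CYP2C19 in 50mM KPO4. 60 min NADPH-driven reaction at 37C after 10 min compound preincubation; data scaled to 57uM ketoconazole inhibition.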

Experiment [10] can be described thus: qHTS Assay for Identification of Small Molecule Agonists for Thrombopoietin (TPO) Signaling Pathway (AID 917; active = well fitted curve in the direction sought with a large enough effect; an effect the other way counts as inactive or inconclusive; note: % is set by controls: 0 for no effect and ±100 for the full control effect). The procedure, abridged:
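Stimulation at the TPO EC50 (26 pM final) was used to detect activators. Ba/F3 mouse cells bearing human TPO receptor and a luciferase reporter under the Glycoprotein IIb promoter were exposed to compounds for 24 hrs at 37 C.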

Experiment [11] has as its target Pyruvate kinase (Leishmania mexicana) (UniProt Q27686). The experiment can be described thus: qHTS Validation Assay for Inhibitors of Leishmania Mexicana Pyruvate Kinase (AID 945; active = well fitted curve in the direction sought with a large enough effect; an effect the other way counts as inactive or inconclusive;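 note: 0% = DMSO only neutral control wells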). In a few lines: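 qHTS eight-point titrations against 0.2 nM LmPYK (E451W) in imidazole buffer pH 7.2 with 0.5 mM PEP, 0.1 mM ADP; 1 h, room temperature. Readout: PKLight luminescence, normalized to neutral DMSO wells.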

Experiment [12] addresses Pyruvate kinase PKM (Homo sapiens) (UniProt P14618). The experiment can be described thus: qHTS Assay for Activators of Human Muscle Pyruvate Kinase (AID 954; active = well fitted curve in the direction sought with a large enough effect, not every such curve was filed as active;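 note: 0% = uninhibited enzyme and -100% = no enzyme or full thiadiazolimine inhibition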). In a few lines: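 ATP production by PKM2 detected via luciferase luminescence after 1 h room-temperature reaction (0.1 nM enzyme, PEP at Km 0.5 mM, ADP 0.1 mM, pH 7.2 imidazole buffer). Inhibition scaled to no-enzyme control; activation referenced to 0.3 nM enzyme wells.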

Experiment [13] addresses Alpha-galactosidase A (Homo sapiens) (UniProt P06280). The experiment can be described thus: Counterscreen for Glucocerebrosidase Inhibitors: qHTS Assay for Human alpha-Galactosidase at pH 4.5 (AID 992; active = well fitted curve in the direction sought with a large enough effect; an effect the other way counts as inactive or inconclusive; note: 0% is about no effect). In a few lines:
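Fluorogenic 1536-well qHTS at pH 4.5 (citrate, Tween-20): 2 nM enzyme, 80 uM 4-MU-alpha-galactoside, 20 min room temperature, NaOH/glycine stop. Titration 0.7 nM to 77 uM, data normalized to no-enzyme and full-activity controls, Hill-fitted AC50.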
(Counterscreens check selectivity or assay interference.)

For experiment [14], the target named is alpha-glucosidase (Oryza sativa, rice) (UniProt Q653V4). The experiment can be described thus: Counterscreen for Glucocerebrosidase Inhibitors: qHTS Assay for Rice alpha-Glucosidase at pH 5.0 (AID 997; active = well fitted curve in the direction sought with a large enough effect; an effect the other way counts as inactive or inconclusive;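 note: 0% = full activity with enzyme and -100% = basal without enzyme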). The procedure, abridged: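 Endpoint fluorogenic assay at pH 5.0: compounds (0.7 nM to 77 uM) titrated against 4 nM rice enzyme and 400 uM 4-MU-alpha-glucoside for 20 min at room temperature; NaOH/glycine stop, read ex 365/em 440 nm, Hill-fitted AC50.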

Cytochrome P450 3A4 (Homo sapiens), sequence (P08684 whole entry, looked up): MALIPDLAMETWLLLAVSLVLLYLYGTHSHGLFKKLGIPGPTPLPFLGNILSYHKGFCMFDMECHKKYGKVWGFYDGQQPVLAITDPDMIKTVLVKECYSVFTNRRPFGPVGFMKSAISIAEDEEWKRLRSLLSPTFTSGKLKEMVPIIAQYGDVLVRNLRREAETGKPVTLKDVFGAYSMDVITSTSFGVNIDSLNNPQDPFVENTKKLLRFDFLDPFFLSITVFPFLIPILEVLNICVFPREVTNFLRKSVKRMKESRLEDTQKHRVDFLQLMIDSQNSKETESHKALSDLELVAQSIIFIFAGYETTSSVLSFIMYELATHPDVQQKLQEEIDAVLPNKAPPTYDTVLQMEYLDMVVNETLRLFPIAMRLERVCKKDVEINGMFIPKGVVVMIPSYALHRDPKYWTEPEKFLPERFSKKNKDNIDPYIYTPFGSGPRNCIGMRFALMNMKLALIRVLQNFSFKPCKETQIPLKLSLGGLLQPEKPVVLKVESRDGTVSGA
Alpha-galactosidase A (Homo sapiens), sequence (P06280 whole entry, looked up): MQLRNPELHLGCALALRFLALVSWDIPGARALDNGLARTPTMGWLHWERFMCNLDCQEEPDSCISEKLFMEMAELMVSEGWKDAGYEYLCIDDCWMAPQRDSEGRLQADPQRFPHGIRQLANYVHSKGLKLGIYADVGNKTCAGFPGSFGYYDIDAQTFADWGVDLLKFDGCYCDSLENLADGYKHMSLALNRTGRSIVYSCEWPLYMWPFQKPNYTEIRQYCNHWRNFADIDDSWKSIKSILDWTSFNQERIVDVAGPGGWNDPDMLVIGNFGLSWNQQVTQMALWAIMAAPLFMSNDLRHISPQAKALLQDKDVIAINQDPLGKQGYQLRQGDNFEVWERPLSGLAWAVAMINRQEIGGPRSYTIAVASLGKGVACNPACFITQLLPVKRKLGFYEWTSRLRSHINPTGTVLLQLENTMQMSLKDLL
Pyruvate kinase PKM (Homo sapiens), sequence (P14618 whole entry, looked up): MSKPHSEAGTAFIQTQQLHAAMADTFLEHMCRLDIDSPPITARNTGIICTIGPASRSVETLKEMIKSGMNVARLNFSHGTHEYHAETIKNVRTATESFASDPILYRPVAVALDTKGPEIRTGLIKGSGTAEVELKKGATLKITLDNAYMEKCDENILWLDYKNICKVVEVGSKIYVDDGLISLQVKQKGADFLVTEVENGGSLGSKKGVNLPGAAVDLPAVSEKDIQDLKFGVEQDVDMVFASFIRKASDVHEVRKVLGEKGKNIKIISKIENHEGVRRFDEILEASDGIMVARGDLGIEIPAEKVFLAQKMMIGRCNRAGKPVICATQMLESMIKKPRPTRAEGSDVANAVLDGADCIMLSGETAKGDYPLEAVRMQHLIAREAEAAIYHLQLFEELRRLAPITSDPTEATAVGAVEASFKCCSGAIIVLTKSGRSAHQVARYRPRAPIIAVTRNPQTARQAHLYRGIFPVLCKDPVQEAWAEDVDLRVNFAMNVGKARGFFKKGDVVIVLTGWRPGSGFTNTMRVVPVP
Cytochrome P450 2C19 (Homo sapiens), sequence (P33261 whole entry, looked up): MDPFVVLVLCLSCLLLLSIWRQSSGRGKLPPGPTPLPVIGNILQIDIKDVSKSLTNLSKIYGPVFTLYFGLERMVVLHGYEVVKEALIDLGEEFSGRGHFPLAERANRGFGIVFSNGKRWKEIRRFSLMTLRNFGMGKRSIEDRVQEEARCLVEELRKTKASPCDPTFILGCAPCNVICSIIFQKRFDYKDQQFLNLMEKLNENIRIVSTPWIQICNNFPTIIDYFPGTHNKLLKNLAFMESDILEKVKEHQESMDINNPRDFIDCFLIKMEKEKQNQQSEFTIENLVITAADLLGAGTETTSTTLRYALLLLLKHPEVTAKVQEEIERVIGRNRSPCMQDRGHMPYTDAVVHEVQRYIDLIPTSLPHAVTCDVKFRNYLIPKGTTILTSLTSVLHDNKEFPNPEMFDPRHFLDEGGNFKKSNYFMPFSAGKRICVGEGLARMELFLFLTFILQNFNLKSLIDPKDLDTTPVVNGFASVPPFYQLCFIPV
Pyruvate kinase (Leishmania mexicana), sequence (Q27686 2-499 E452W): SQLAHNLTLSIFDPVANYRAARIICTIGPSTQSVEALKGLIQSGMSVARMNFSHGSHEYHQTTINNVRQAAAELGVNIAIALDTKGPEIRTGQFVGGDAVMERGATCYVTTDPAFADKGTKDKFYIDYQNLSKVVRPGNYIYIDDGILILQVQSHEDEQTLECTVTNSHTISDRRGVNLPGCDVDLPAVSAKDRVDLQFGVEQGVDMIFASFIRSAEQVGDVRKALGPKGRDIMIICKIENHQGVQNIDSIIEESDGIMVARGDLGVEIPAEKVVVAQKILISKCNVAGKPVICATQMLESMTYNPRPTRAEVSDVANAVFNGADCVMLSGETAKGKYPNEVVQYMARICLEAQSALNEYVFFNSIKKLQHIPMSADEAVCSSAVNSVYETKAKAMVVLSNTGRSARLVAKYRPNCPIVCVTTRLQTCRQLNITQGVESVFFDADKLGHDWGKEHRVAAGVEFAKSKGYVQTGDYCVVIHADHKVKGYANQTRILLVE

With `CC(C)Cc1nc(N2CCOCC2)c(C#N)c2c1CCC2`, the activity change, negative = inhibition in experiment [1] was -16.4%. Also, in [2], the activity, negative = inhibition was -0.768%. In addition, the Potency in experiment [3] was more than 20.6 µM.
For `CN1CC2(C)CN(C(c3ccccc3)c3ccccc3)CC(C)(C1)C2O` (configuration not stated), in that order: 14.1%, 2.94% and more than 20.6 µM.
For the compound `NC(=O)/C(=C\c1ccncc1)c1cccc2ccccc12`, the activity change, negative = inhibition in experiment [1] was -11.2% [at 7.69 µM]; in [5], 1.18% [at 11.4 µM]. In addition, the activity, negative = inhibition in experiment [2] is -3.8% [at 7.69 µM]. For the same compound, the Potency was more than 46 µM in experiment [3], more than 9.22 µM in experiment [4], 3.16 µM (active) in experiment [7] and 2.51 µM (active) in experiment [9]. Also, the Potency entry in experiment [6] is “inactive”. Also, in experiment [8], the activity change, positive = activation is -72.7% [at 11.4 µM].
Turning to `COc1ccc(N2CCN(C3CC(=O)NC3=O)CC2)cc1` (configuration not stated), in experiment [1], the activity change, negative = inhibition is -0.252%. For the same compound, in experiment [2], the activity, negative = inhibition was 17.5%. Besides, the Potency in experiment [3] was more than 20.6 µM.
In the case of `CCCCCCCCCCCCCCCCCCOC[C@@H](COP(=O)([O-])OCC[N+](C)(C)C)OC`, in experiment [1], the activity change, negative = inhibition was 29% [at 38 µM]. The activity, negative = inhibition in experiment [2] was 4.35% [at 38 µM]. Further, the Potency in experiment [3] and in experiment [4] was more than 46 µM throughout. Also, the Potency result in experiment [5], in [6], in experiment [10] and in experiment [11] was “inactive” in each case. Moreover, the call in experiment [12], in experiment [13] and in experiment [14] was inactive.
Take `Nc1ccc2oc(-c3cc(Br)ccc3Cl)nc2c1`: in experiment [1], the activity change, negative = inhibition is -29.4%. In addition, the activity, negative = inhibition in experiment [2] is 0.658%. Further, in experiment [3], the Potency was more than 20.6 µM.
Take `CCC(NC(C)C)C(O)c1ccc(O)c2[nH]c(=O)ccc12` (configuration not stated): the activity change, negative = inhibition in experiment [1] is -12.1%. Besides, in experiment [2], the activity, negative = inhibition is 11.4%. Besides, the Potency in experiment [3] is more than 20.6 µM.
For `COc1cccc(-c2nc(NCCN3CCOCC3)c3ccccc3n2)c1O`, in experiment [1], the activity change, negative = inhibition was -15.3%. Besides, the activity, negative = inhibition in [2] is 6.04%. Further, the Potency in [3] was more than 20.6 µM.
For `Cn1c(N2CCOCC2)nc2c1c(=O)n(Cc1ccc(Cl)cc1)c(=O)n2C`, in that order: 1.13%, 23.9% and more than 20.6 µM.
With `c1ccc(C2Nc3ccccc3-c3nc4ccccc4n32)nc1` (configuration not stated), in [1], the activity change, negative = inhibition was -3.28%. Further, in [2], the activity, negative = inhibition is -0.281%. The Potency in experiment [3] was more than 20.6 µM.
As for `O=C(c1ccccc1F)N1CCC(N2CCCCCC2)CC1`, the activity change, negative = inhibition in [1] was -3.96%. Moreover, in experiment [2], the activity, negative = inhibition was 2.78%. In experiment [3], the Potency was more than 20.6 µM.
